# Results from PubChem BioAssay (Tox21).
# Inconclusive results are not listed. Entries that show only a call come without a potency. Activity calls are given as the source filed them. Unless noted, calls come from the whole dose curve; as a rule, active = well fitted curve in the direction sought with a large enough effect in the repeat runs; inconclusive = weak or mixed curves; inactive = no such curve, though single readings can be large; an effect the other way counts as inactive or inconclusive.
# How the values were obtained:
# [1] = qHTS assay to identify small molecule antagonists of the glucocorticoid receptor (GR) signaling pathway - cell viability counter screen (AID 720693); note: nearly all actives have a fitted effect of over 55% in size
# [2] = qHTS assay for identifying genotoxic compounds that show differential cytotoxicity against isogenic chicken DT40 cell lines with known DNA damage response pathways - Rev3 mutant cell line (AID 743014); note: nearly all actives have a fitted effect of over 55% in size; note: potency is the fitted concentration of half-maximal effect
# [3] = qHTS assay for identifying genotoxic compounds that show differential cytotoxicity against isogenic chicken DT40 cell lines with known DNA damage response pathways - Rad54/Ku70 mutant cell line (AID 743015); note: nearly all actives have a fitted effect of over 60% in size; note: potency is the fitted concentration of half-maximal effect
# [4] = qHTS assay to identify small molecule antagonists of the androgen receptor (AR) signaling pathway - cell viability counter screen (AID 743033; note: nearly all actives have a fitted effect of over 45% in size)
# [5] = qHTS assay to identify small molecule antagonists of the androgen receptor (AR) signaling pathway using the MDA cell line - cell viability counter screen (AID 743041; note: nearly all actives have a fitted effect of over 45% in size)
# Outline: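 Compound exposure lasted 16 h at 37C in MDA-kb2 AR-luc cells stimulated with R1881. Protease-based CellTiter-Fluor reagent was applied for the final 30 min and fluorescence measured.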
# [6] = target: Androgen receptor (Homo sapiens) (UniProt P10275); assay: qHTS assay to identify small molecule agonists of the androgen receptor (AR) signaling pathway (AID 743036; active = well fitted activation curve with a large enough effect in the signal ratio in the repeat runs, with a control signal flat, not every such curve was filed as active; the % refers to the signal ratio)
# Sequence of Androgen receptor (Homo sapiens) (P10275 whole entry, looked up): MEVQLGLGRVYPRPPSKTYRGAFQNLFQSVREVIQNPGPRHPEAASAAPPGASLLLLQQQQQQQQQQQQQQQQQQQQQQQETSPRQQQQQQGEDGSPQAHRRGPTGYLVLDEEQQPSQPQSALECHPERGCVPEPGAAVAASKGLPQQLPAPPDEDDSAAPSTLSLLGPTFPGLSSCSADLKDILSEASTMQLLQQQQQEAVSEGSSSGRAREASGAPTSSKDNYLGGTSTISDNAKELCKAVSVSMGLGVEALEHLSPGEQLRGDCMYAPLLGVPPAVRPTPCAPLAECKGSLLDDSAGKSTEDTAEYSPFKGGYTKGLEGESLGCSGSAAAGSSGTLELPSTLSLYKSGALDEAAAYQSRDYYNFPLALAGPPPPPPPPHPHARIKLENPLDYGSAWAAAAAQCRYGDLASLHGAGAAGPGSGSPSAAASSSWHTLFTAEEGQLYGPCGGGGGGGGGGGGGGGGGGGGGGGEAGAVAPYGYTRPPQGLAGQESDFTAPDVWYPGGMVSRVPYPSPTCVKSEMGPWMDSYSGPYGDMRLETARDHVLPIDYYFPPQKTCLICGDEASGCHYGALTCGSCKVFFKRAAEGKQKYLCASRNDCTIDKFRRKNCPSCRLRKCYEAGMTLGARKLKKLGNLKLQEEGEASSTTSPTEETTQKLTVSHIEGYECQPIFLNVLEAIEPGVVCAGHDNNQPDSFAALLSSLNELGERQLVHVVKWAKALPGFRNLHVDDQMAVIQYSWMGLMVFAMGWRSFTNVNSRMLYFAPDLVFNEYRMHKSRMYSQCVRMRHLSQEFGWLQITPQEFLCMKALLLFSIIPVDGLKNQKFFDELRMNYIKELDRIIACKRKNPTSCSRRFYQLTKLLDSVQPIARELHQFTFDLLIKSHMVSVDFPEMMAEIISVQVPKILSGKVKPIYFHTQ
# Outline: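 Beta-lactamase under UAS control, stably integrated in HEK293 GripTite cells, reports receptor activation. After 16 h compound treatment, cells received FRET substrate for 2 h at room temperature before fluorescence reading.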
# [7] = target: Androgen receptor (Homo sapiens) (UniProt P10275); assay: qHTS assay to identify small molecule agonists of the androgen receptor (AR) signaling pathway using the MDA cell line (AID 743040; note: nearly all actives have a fitted effect of over 20% in size)
# Outline: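 Testing was done with the MDA-kb2 AR-luc line, a human breast carcinoma stably transfected with MMTV-luciferase containing AR and GR response elements. Cells were exposed 16 h at 37C before ONE-Glo luminescence detection.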
# [8] = target: Androgen receptor (Homo sapiens) (UniProt P10275); assay: qHTS assay to identify small molecule antagonists of the androgen receptor (AR) signaling pathway using the MDA cell line (AID 743042; note: nearly all actives have a fitted effect of over 55% in size)
# Outline: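 MDA-kb2 breast carcinoma cells carrying MMTV-luciferase (AR/GR responsive) were co-treated with compounds and the agonist R1881 for 16 h at 37C. Inhibition read as ONE-Glo luminescence; CellTiter-Fluor fluorescence measured in parallel for cytotoxicity.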
# [9] = target: Androgen receptor (Homo sapiens) (UniProt P10275); assay: qHTS assay to identify small molecule antagonists of the androgen receptor (AR) signaling pathway (AID 743035; active = well fitted inhibition curve with a large enough effect in the signal ratio in the repeat runs, not every such curve was filed as active; the % refers to the signal ratio)
# Outline: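 AR-bla HEK293 reporter cells; 4 h settle at 37C/5% CO2; compound + R1881 agonist, 16 h at 37C; LiveBLAzer B/G FRET substrate 2 h RT; fluorescence intensity read. qHTS format.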
SMILES,Potency [1],Potency [2],Potency [3],Potency [4],Potency [5],outcome [6],Potency [7],Potency [8],Potency [9]
CCOC(=O)C(C)O (stereo not given),inactive,inactive,inactive,inactive,inactive,,,,
CNCc1ccc(NC(=O)c2c[nH]c3c2C(=O)CCC3)cc1,inactive,54.5 µM (active),54.5 µM (active),inactive,inactive,,,,
CC(C(=O)O)c1ccc(C(=O)c2cccs2)cc1 (stereo not given),inactive,inactive,inactive,inactive,inactive,,,,
O=NN(CCCl)C(=O)NCCCl,inactive,inactive,inactive,inactive,,inactive,inactive,inactive,
O=C(O)c1ccc(O)cc1O,inactive,inactive,inactive,inactive,inactive,,,,
CNc1c2c(nn1C)CCCC2,inactive,inactive,inactive,inactive,inactive,,,,
Nc1ccc(F)cc1,inactive,inactive,inactive,inactive,,inactive,inactive,inactive,inactive
CC(=O)OC(C)C[N+](C)(C)C (stereo not given),inactive,inactive,inactive,inactive,inactive,,,,
O=C(O)c1cc(Cl)cc(Cl)c1O,inactive,inactive,inactive,inactive,inactive,inactive,inactive,inactive,
O=C(Oc1ccccc1)c1ccc2ccccc2c1O,inactive,54.5 µM (active),48.6 µM (active),inactive,,inactive,inactive,inactive,inactive
O=C(O)CCC(=O)OC[C@@H](NC(=O)C(Cl)Cl)[C@H](O)c1ccc([N+](=O)[O-])cc1,inactive,inactive,inactive,inactive,inactive,,,,
CSSc1ccoc1C,inactive,34.2 µM (active),19.2 µM (active),inactive,inactive,,,,
Cc1ccc2nc(N)[nH]c(=O)c2c1Sc1ccncc1,inactive,0.944 µM (active),0.596 µM (active),inactive,inactive,,,,
CC(C)COC(=O)COc1cc(Cl)c(Cl)cc1Cl,inactive,inactive,inactive,inactive,inactive,,,,
O=C(/C=C/c1ccc([N+](=O)[O-])cc1)c1ccccc1,inactive,inactive,inactive,inactive,inactive,,,,
Cc1cccc(C)c1NC(=O)c1cc(S(N)(=O)=O)c(Cl)cc1O,inactive,inactive,inactive,inactive,,,,,
CCCCCCCCCCCCCC(=O)OCC(O)CO (stereo not given),inactive,43.3 µM (active),43.3 µM (active),inactive,inactive,inactive,inactive,inactive,inactive
O=C(NC(Cc1cc(=O)[nH]c2ccccc12)C(=O)O)c1ccc(Cl)cc1 (stereo not given),inactive,inactive,inactive,inactive,inactive,,,,
O=C(CCS)OCC(COC(=O)CCS)(COC(=O)CCS)COC(=O)CCS,inactive,inactive,inactive,inactive,inactive,,,,
O=C(c1ccccc1)C1CCC1,inactive,inactive,inactive,inactive,,,,,
Nc1ccn([C@H]2CS[C@@H](CO)O2)c(=O)n1,inactive,inactive,inactive,inactive,inactive,,,,
CCOC(=O)c1c(N)sc2c1CCN(Cc1ccccc1)C2,inactive,29.8 µM (active),26.6 µM (active),inactive,inactive,,,,
CC(C)N=C=NC(C)C,inactive,inactive,inactive,inactive,inactive,,,,
O=C1CC[C@@H](C(=O)O)N1,inactive,inactive,inactive,inactive,,inactive,inactive,inactive,inactive
CC(C)(C)NCC(O)COc1cccc2c1C[C@H](O)[C@H](O)C2 (stereo not given in full),inactive,inactive,inactive,inactive,inactive,,,,
CC1=C2[C@@H]([C@H](C)CC[C@H]2/C=C(\C)C(=O)O)[C@H](O)C1,inactive,inactive,inactive,inactive,inactive,,,,
Cc1ccccc1S(N)(=O)=O,inactive,inactive,inactive,inactive,inactive,,,,
CN1C(CSCC(F)(F)F)Nc2cc(Cl)c(S(N)(=O)=O)cc2S1(=O)=O (stereo not given),inactive,26.6 µM (active),23.7 µM (active),inactive,inactive,inactive,inactive,inactive,inactive
